Reference: PubChem BioAssay AID1159580 (chemical genetic matrix, 2015)
Among all 5,500 compounds or so, about 2,000 (36%) were called active. Not shown: some 18% with an inconclusive outcome. Cut-off read from the data, not from the text of the source: active = normalized growth mostly below about 0.91 (no sharp cut-off); inconclusive = no clear call, values can overlap the other calls; inactive = mostly above about 0.92. Some of the results follow.

Assay: chemical genetic growth profiling, strain panel (AID 1159580);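 note: tested at 20 µM; growth read once vehicle control cultures reached saturation at 30 °C; 1 = growth at the plate median or of vehicle wells; lower values mean less growth of the strain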
Settings: growth OD

Measured: normalized growth

O=C1C=C2C(=CCOC2O)O1 (stereo unspecified)
inactive: S. cerevisiae deletion strains, locus YLR058C, strain SHM2, stronger effect = lower value 0.927 | S. cerevisiae deletion strains, locus YLR102C, strain apc9, stronger effect = lower value 0.96 | S. cerevisiae deletion strains, locus YLR357W, strain rsc2, stronger effect = lower value 0.862 | S. cerevisiae deletion strains, locus YLR371W, strain rom2, stronger effect = lower value 0.945 | S. cerevisiae deletion strains, locus YML016C, strain PPZ1, stronger effect = lower value 0.953 | S. cerevisiae deletion strains, locus YML032C, strain rad52, stronger effect = lower value 0.92 | S. cerevisiae deletion strains, locus YMR078C, strain ctf18, stronger effect = lower value 0.989 | S. cerevisiae deletion strains, locus YNL250W, strain rad50, stronger effect = lower value 0.903 | S. cerevisiae deletion strains, locus YNL271C, strain bni1, stronger effect = lower value 0.92 | S. cerevisiae deletion strains, locus YNL322C, strain KRE1 (second series), stronger effect = lower value 0.911 | S. cerevisiae deletion strains, locus YOL006C, strain TOP1, stronger effect = lower value 0.632 | S. cerevisiae deletion strains, locus YOL012C, strain htz1 0.714 | S. cerevisiae deletion strains, locus YOL147C, strain pex11, stronger effect = lower value 0.984 | S. cerevisiae deletion strains, locus YOR061W, strain CKA2, stronger effect = lower value 0.929 | S. cerevisiae deletion strains, locus YOR144C, strain elg1, stronger effect = lower value 0.966 | S. cerevisiae deletion strains, locus YOR231W, strain MKK1, stronger effect = lower value 0.877 | S. cerevisiae deletion strains, locus YOR316C, strain cot1, stronger effect = lower value 0.951 | S. cerevisiae deletion strains, locus YPR119W, strain clb2, stronger effect = lower value 0.965 | S. cerevisiae deletion strains, locus YPR167C, strain met16, stronger effect = lower value 0.937
active: S. cerevisiae deletion strains, locus YKL009W, strain mrt4, stronger effect = lower value 0.714 | S. cerevisiae deletion strains, locus YKL068W, stronger effect = lower value 0.904 | S. cerevisiae deletion strains, locus YKL085W, strain MDH1 (second series), stronger effect = lower value 0.868 | S. cerevisiae deletion strains, locus YKL085W, strain MDH1, stronger effect = lower value 0.868 | S. cerevisiae deletion strains, locus YKL160W, strain elf1, stronger effect = lower value 0.736 | S. cerevisiae deletion strains, locus YKL190W, strain CNB1, stronger effect = lower value 0.834 | S. cerevisiae deletion strains, locus YKR001C, strain vps1, stronger effect = lower value 0.541 | S. cerevisiae deletion strains, locus YKR026C, strain gcn3, stronger effect = lower value 0.795 | S. cerevisiae deletion strains, locus YKR091W, strain srl3, stronger effect = lower value 0.885 | S. cerevisiae deletion strains, locus YLL001W, strain dnm1, stronger effect = lower value 0.691 | S. cerevisiae deletion strains, locus YLL026W, stronger effect = lower value 0.769 | S. cerevisiae deletion strains, locus YLL041C, strain sdh2, stronger effect = lower value 0.84 | S. cerevisiae deletion strains, locus YLR027C, strain aat2, stronger effect = lower value 0.727 | S. cerevisiae deletion strains, locus YLR039C, strain RIC1, stronger effect = lower value 0.292 | S. cerevisiae deletion strains, locus YLR113W, strain HOG1, stronger effect = lower value 0.708 | S. cerevisiae deletion strains, locus YLR221C, strain rsa3, stronger effect = lower value 0.716 | S. cerevisiae deletion strains, locus YLR258W, strain gsy2, stronger effect = lower value 0.794 | S. cerevisiae deletion strains, locus YLR262C, strain YPT6 (second series), stronger effect = lower value 0.337 | S. cerevisiae deletion strains, locus YLR262C, strain YPT6, stronger effect = lower value 0.231 | S. cerevisiae deletion strains, locus YLR268W, strain sec22, stronger effect = lower value 0.794 | S. cerevisiae deletion strains, locus YLR320W, strain mms22, stronger effect = lower value 0.701 | S. cerevisiae deletion strains, locus YLR330W, strain CHS5, stronger effect = lower value 0.87 | S. cerevisiae deletion strains, locus YLR342W, strain FKS1 (second series), stronger effect = lower value 0.774 | S. cerevisiae deletion strains, locus YLR342W, strain FKS1, stronger effect = lower value 0.72 | S. cerevisiae deletion strains, locus YLR370C, strain arc18, stronger effect = lower value 0.697 | S. cerevisiae deletion strains, locus YLR384C, strain iki3, stronger effect = lower value 0.789 | S. cerevisiae deletion strains, locus YLR418C, strain cdc73, stronger effect = lower value 0.62 | S. cerevisiae deletion strains, locus YML120C, strain ndi1, stronger effect = lower value 0.76 | S. cerevisiae deletion strains, locus YML124C, strain tub3, stronger effect = lower value 0.918 | S. cerevisiae deletion strains, locus YMR058W, strain fet3, stronger effect = lower value 0.328 | S. cerevisiae deletion strains, locus YMR125W, strain sto1, stronger effect = lower value 0.729 | S. cerevisiae deletion strains, locus YMR129W, stronger effect = lower value 0.836 | S. cerevisiae deletion strains, locus YMR205C, strain PFK2, stronger effect = lower value 0.722 | S. cerevisiae deletion strains, locus YMR223W, strain ubp8, stronger effect = lower value 0.801 | S. cerevisiae deletion strains, locus YMR231W, strain pep5, stronger effect = lower value 0.0886 | S. cerevisiae deletion strains, locus YMR263W, strain SAP30, stronger effect = lower value 0.852 | S. cerevisiae deletion strains, locus YMR307W, strain GAS1, stronger effect = lower value 0.302 | S. cerevisiae deletion strains, locus YNL067W, strain RPL9B, stronger effect = lower value 0.689 | S. cerevisiae deletion strains, locus YNL071W, strain lat1, stronger effect = lower value 0.654 | S. cerevisiae deletion strains, locus YNL128W, strain TEP1, stronger effect = lower value 0.798 | S. cerevisiae deletion strains, locus YNL153C, strain GIM3, stronger effect = lower value 0.664 | S. cerevisiae deletion strains, locus YNL183C, strain NPR1, stronger effect = lower value 0.825 | S. cerevisiae deletion strains, locus YNL209W, strain ssb2, stronger effect = lower value 0.761 | S. cerevisiae deletion strains, locus YNL233W, strain BNI4, stronger effect = lower value 0.81 | S. cerevisiae deletion strains, locus YNL248C, strain rpa49, stronger effect = lower value 0.701 | S. cerevisiae deletion strains, locus YNL298W, strain CLA4, stronger effect = lower value 0.842 | S. cerevisiae deletion strains, locus YNL307C, strain MCK1, stronger effect = lower value 0.748 | S. cerevisiae deletion strains, locus YNL322C, strain KRE1, stronger effect = lower value 0.815 | S. cerevisiae deletion strains, locus YNR049C, strain mso1, stronger effect = lower value 0.812 | S. cerevisiae deletion strains, locus YNR052C, strain pop2, stronger effect = lower value 0.83 | S. cerevisiae deletion strains, locus YOR001W, strain rrp6, stronger effect = lower value 0.638 | S. cerevisiae deletion strains, locus YOR069W, strain VPS5, stronger effect = lower value 0.862 | S. cerevisiae deletion strains, locus YOR070C, strain gyp1, stronger effect = lower value 0.794 | S. cerevisiae deletion strains, locus YOR080W, strain dia2, stronger effect = lower value 0.864 | S. cerevisiae deletion strains, locus YOR083W, strain WHI5, stronger effect = lower value 0.662 | S. cerevisiae deletion strains, locus YOR106W, strain vam3, stronger effect = lower value 0.522 | S. cerevisiae deletion strains, locus YOR136W, strain idh2, stronger effect = lower value 0.896 | S. cerevisiae deletion strains, locus YOR184W, strain ser1, stronger effect = lower value 0.719 | S. cerevisiae deletion strains, locus YOR265W, strain rbl2, stronger effect = lower value 0.792 | S. cerevisiae deletion strains, locus YOR270C, strain vph1, stronger effect = lower value 0.506 | S. cerevisiae deletion strains, locus YOR290C, strain snf2, stronger effect = lower value 0.86 | S. cerevisiae deletion strains, locus YPL051W, strain arl3, stronger effect = lower value 0.607 | S. cerevisiae deletion strains, locus YPL055C, strain LGE1, stronger effect = lower value 0.601 | S. cerevisiae deletion strains, locus YPL078C, strain atp4, stronger effect = lower value 0.615 | S. cerevisiae deletion strains, locus YPL106C, strain sse1, stronger effect = lower value 0.542 | S. cerevisiae deletion strains, locus YPL240C, strain hsp82, stronger effect = lower value 0.852 | S. cerevisiae deletion strains, locus YPL241C, strain CIN2, stronger effect = lower value 0.921 | S. cerevisiae deletion strains, locus YPL256C, strain CLN2, stronger effect = lower value 0.809 | S. cerevisiae deletion strains, locus YPR141C, strain kar3, stronger effect = lower value 0.898 | S. cerevisiae deletion strains, locus YPR163C, strain tif3, stronger effect = lower value 0.823 | S. cerevisiae deletion strains, strain wtn01, stronger effect = lower value 0.76 | S. cerevisiae strains, strain wild type, stronger effect = lower value 0.78
